For 61 compounds, cytotoxicity call results are on record in the antibiotic and cytotoxicity screens of Wong et al. (2023).

Among all 39,000 compounds or so, about 1,500 (3.8%) were called active. For the sample, actives were picked, then their nearest neighbours and some compounds at random.

The test system of this assay is HSkMC (human skeletal muscle cells). Nature of the assay: cytotoxicity call (relative viability < 0.9). The settings on record: 10 µM.
For the compound `Cc1cc(C(=O)Nc2cccc3c2O[C@@H](CN(C)Cc2ccc(C(=O)O)cc2)[C@@H](C)CN([C@@H](C)CO)C3=O)n(C)n1`, the cytotoxicity call was “inactive”.

As for `C[C@H](CO)N1C[C@H](C)[C@H](CN(C)C(=O)Nc2ccc(F)cc2)Oc2ccc(NS(=O)(=O)c3cn(C)cn3)cc2CC1=O`, the cytotoxicity call is “inactive”.

Consider `Cc1ccc(S(=O)(=O)Nc2ccc3c(c2)CC(=O)N([C@H](C)CO)C[C@H](C)[C@@H](CN(C)Cc2ccc(Cl)c(Cl)c2)O3)cc1`, for which the cytotoxicity call is “inactive”.

On to `COCC#Cc1ccc2c(c1)O[C@@H](CN(C)S(=O)(=O)c1ccc(F)cc1)[C@@H](C)CN([C@@H](C)CO)S2(=O)=O`, for which the cytotoxicity call was “active”.

In the case of `C[C@@H]1CCCCO[C@H](CN(C)C(=O)Nc2ccc(F)cc2)[C@H](C)CN([C@@H](C)CO)C(=O)c2cc(NC(=O)NC3CCCCC3)ccc2O1`, the cytotoxicity call was “inactive”.

On to `Cc1noc(C)c1NC(=O)Nc1cccc2c1O[C@H](CN(C)Cc1ccc(C(F)(F)F)cc1)[C@@H](C)CN([C@@H](C)CO)C2=O`, for which the cytotoxicity call was “inactive”.

As to `CCS(=O)(=O)N1CC[C@@H]2CO[C@H](CN3CCN(C)CC3)[C@@H]2C1`, the cytotoxicity call is “inactive”.

As for `NC(=O)N1C(=O)[C@H]2[C@H](C1=O)[C@H]1C=C(CCCO)[C@@H]2[C@H](c2ccc(CN3CCCC3)cc2)N1Cc1sc2ccccc2c1Cl`, the cytotoxicity call was “inactive”.

As for `C[C@H]1CN([C@@H](C)CO)C(=O)Cc2cc(NC(=O)Nc3ccc(C(F)(F)F)cc3)ccc2O[C@H]1CN(C)Cc1ccc2c(c1)OCO2`, the cytotoxicity call is “active”.

Regarding `CC(C)CC#Cc1ccc2c(c1)O[C@@H](CN(C)C(=O)Cc1cccnc1)[C@H](C)CN([C@@H](C)CO)S2(=O)=O`, the cytotoxicity call is “inactive”.

With `COc1ccc(NC(=O)N(C)C[C@H]2OCCCC[C@H](C)Oc3ccc(NC(=O)Nc4ccc(C(F)(F)F)cc4)cc3C(=O)N([C@@H](C)CO)C[C@@H]2C)cc1`, the cytotoxicity call was “inactive”.

As to `O=C(NCCN1CCOCC1)[C@@H]1c2ccccc2C(=O)N(Cc2cc(C(F)(F)F)cc(C(F)(F)F)c2)[C@H]1c1ccc(CO)cc1`, the cytotoxicity call was “inactive”.

For `C[C@@H]1CN([C@@H](C)CO)C(=O)Cc2cc(NC(=O)CCCCCC(=O)Nc3ccccc3N)ccc2O[C@H]1CN(C)Cc1ccccc1`, the cytotoxicity call was “inactive”.

Consider `C[C@@H]1CN([C@H](C)CO)C(=O)c2cc(NC(=O)Nc3ccc(C(F)(F)F)cc3)ccc2O[C@@H]1CN(C)Cc1ccc(C(=O)Nc2ccccc2N)cc1`, for which the cytotoxicity call is “inactive”.

Take `c1ccc(-c2nc(C34CC5CC(CC(C5)C3)C4)cs2)cc1`: the cytotoxicity call was “inactive”.

For the compound `C[C@@H]1CN([C@H](C)CO)C(=O)c2cc(C#CC3(O)CCCC3)cnc2O[C@@H]1CN(C)C(=O)C1CCCCC1`, the cytotoxicity call is “inactive”.

Consider `C[C@@H]1CN([C@H](C)CO)C(=O)Cc2cc(NC(=O)C3CCCCC3)ccc2O[C@H]1CN(C)Cc1ccc(Oc2ccccc2)cc1`, for which the cytotoxicity call is “inactive”.

As to `Cc1noc(C)c1NC(=O)Nc1ccc2c(c1)C(=O)N([C@H](C)CO)C[C@@H](C)[C@@H](CN(C)Cc1ccc(Oc3ccccc3)cc1)O2`, the cytotoxicity call was “inactive”.

As for `C[C@@H]1CN([C@@H](C)CO)C(=O)Cc2cc(NC(=O)Cc3ccccc3)ccc2O[C@@H]1CN(C)Cc1ccc(Cl)c(Cl)c1`, the cytotoxicity call was “active”.

As for `CO[C@@H]1CN(C)C(=O)c2cc(NC(=O)NC3CCCCC3)ccc2OC[C@H](C)N(CCc2ccccc2)C[C@H]1C`, the cytotoxicity call was “inactive”.

As to `C[C@@H]1CN([C@H](C)CO)C(=O)c2cc(NC(=O)Nc3ccc(C(F)(F)F)cc3)ccc2O[C@@H](C)CCCCO[C@H]1CN(C)Cc1ccc(C(=O)O)cc1`, the cytotoxicity call is “inactive”.

`C[C@@H]1CN([C@@H](C)CO)C(=O)c2cccc(NC(=O)Nc3ccc(C(F)(F)F)cc3)c2O[C@H]1CN(C)Cc1ccc(C(F)(F)F)cc1`: the cytotoxicity call is “inactive”.

In the case of `C[C@@H]1CCCCO[C@@H](CN(C)S(=O)(=O)c2cccs2)[C@H](C)CN([C@H](C)CO)C(=O)c2cc(NC(=O)CCC(F)(F)F)ccc2O1`, the cytotoxicity call is “inactive”.

As for `O=C(N[C@H]1CC=CC[C@H](CC(=O)N(CCO)Cc2ccccc2)C(=O)NCC(c2ccccc2)OC1=O)OCC1c2ccccc2-c2ccccc21` (stereo not given in full), the cytotoxicity call is “inactive”.

In the case of `CC(=NNC(=O)c1nnn(-c2nonc2N)c1CN1CCC(C)CC1)c1cccc(Br)c1`, the cytotoxicity call was “inactive”.

In the case of `COc1ccc([Si](C)(C)[C@@H]2[C@@H](CCn3cc([C@H](O)c4ccccc4)nn3)O[C@]3(C(=O)N(C)c4c(Br)cc(C)cc43)[C@H]2C)cc1`, the cytotoxicity call is “active”.

For `C[C@@H]1CN([C@@H](C)CO)C(=O)c2cccc(NC(=O)C3CC3)c2O[C@@H]1CN(C)S(=O)(=O)c1ccc(F)cc1`, the cytotoxicity call was “inactive”.

Consider `COc1ccc(S(=O)(=O)Nc2ccc3c(c2)CC(=O)N([C@H](C)CO)C[C@H](C)[C@@H](CN(C)Cc2ccc(Oc4ccccc4)cc2)O3)cc1`, for which the cytotoxicity call was “inactive”.

On to `COc1ccc(CN(C)C[C@@H]2OCCCC[C@@H](C)Oc3ccc(NC(=O)c4ccccc4)cc3C(=O)N([C@@H](C)CO)C[C@@H]2C)cc1`, for which the cytotoxicity call is “inactive”.

On to `Cc1nn(C)c(Cl)c1S(=O)(=O)NC(=O)[C@@]1(C)CCN1C(=O)c1ccccc1CCc1ccccc1`, for which the cytotoxicity call is “inactive”.

For the compound `COc1ccc(S(=O)(=O)Nc2ccc3c(c2)C(=O)N([C@H](C)CO)C[C@H](C)[C@H](CN(C)S(=O)(=O)c2ccc(Cl)cc2)OCCCC[C@H](C)O3)cc1`, the cytotoxicity call is “inactive”.

`COC(=O)C[C@H]1C=C[C@H](N)[C@H](CO)O1`: the cytotoxicity call was “inactive”.

With `COc1cccc(OC)c1C(=O)O[C@H]1[C@@H]2OC(=O)[C@H](Cc3cccc(Br)c3)C/C=C/C[C@@H](Cc3cccc(Br)c3)C(=O)O[C@H]2[C@@H](OC)O[C@@H]1CO`, the cytotoxicity call was “inactive”.

Regarding `CCCCc1oc2ccccc2c1C(=O)c1cc(I)c(OCCN(CC)CC)c(I)c1.Cl`, the cytotoxicity call is “inactive”.

Take `COc1ccc(CN(C)C[C@@H]2OCCCC[C@@H](C)Oc3ccc(NC(=O)Nc4ccc(C(F)(F)F)cc4)cc3C(=O)N([C@H](C)CO)C[C@@H]2C)cc1`: the cytotoxicity call is “active”.

Take `CN(C)C(=O)c1cccc(-c2cccc(-c3nc(C(=O)NC4CCCCC4)cc4c3[C@H](CCO)N([S@@](=O)C(C)(C)C)C4)c2)c1`: the cytotoxicity call is “inactive”.

Consider `Cc1noc(C)c1S(=O)(=O)N(C)C[C@@H]1Oc2ccc(NC(=O)C3CC3)cc2CC(=O)N([C@H](C)CO)C[C@@H]1C`, for which the cytotoxicity call is “inactive”.

Turning to `C[C@H]1CN([C@@H](C)CO)C(=O)c2cc(NS(=O)(=O)c3ccc(Cl)cc3)ccc2O[C@@H]1CN(C)Cc1ccc(C(F)(F)F)cc1`, the cytotoxicity call is “active”.

For the compound `C[C@H](CO)N1C[C@H](C)[C@@H](CN(C)Cc2ccccc2C(F)(F)F)OCc2ccccc2-c2ccccc2C1=O`, the cytotoxicity call was “inactive”.

For `O=[N+]([O-])c1ccc(Oc2ccc(-c3ccccc3)cc2)cc1`, the cytotoxicity call is “inactive”.

Turning to `CC(C)NC(=O)N(C)C[C@H]1Oc2c(NS(=O)(=O)c3ccccc3)cccc2C(=O)N([C@@H](C)CO)C[C@@H]1C`, the cytotoxicity call is “inactive”.

For `COc1ccc(S(=O)(=O)N(C)C[C@H]2Oc3c(NC(=O)c4cc(C)nn4C)cccc3C(=O)N([C@H](C)CO)C[C@H]2C)cc1`, the cytotoxicity call is “inactive”.

Take `C[C@@H]1CN([C@@H](C)CO)C(=O)c2cc(NC(=O)Cc3cn(C)c4ccccc34)ccc2O[C@@H]1CN(C)Cc1ccc(C(F)(F)F)cc1`: the cytotoxicity call was “inactive”.

Take `COc1ccc(NC(=O)Nc2ccc3c(c2)C(=O)N([C@@H](C)CO)C[C@@H](C)[C@@H](CN(C)Cc2ccc(C(F)(F)F)cc2)O3)cc1`: the cytotoxicity call was “inactive”.

With `CC1(C)CC[C@]2(C(=O)O[C@H]3O[C@@H](CO)[C@@H](O)[C@@H](O)[C@@H]3O)CC[C@]3(C)C(=CC[C@H]4[C@@]5(C)C[C@@H](O)[C@H](O[C@H]6O[C@H](C(=O)O)[C@@H](O)[C@@H](O)[C@@H]6O)C(C)(C)[C@@H]5CC[C@]43C)[C@@H]2C1`, the cytotoxicity call is “inactive”.

As for `O=C(NCC(F)(F)F)[C@@H]1c2ccccc2C(=O)N(CC23CC4CC(CC(C4)C2)C3)[C@H]1c1ccc(CO)cc1`, the cytotoxicity call is “inactive”.

As to `C[C@@H]1CN([C@H](C)CO)C(=O)Cc2cc(NS(=O)(=O)c3ccc(Cl)cc3)ccc2O[C@H]1CN(C)Cc1ccc(Oc2ccccc2)cc1`, the cytotoxicity call is “active”.

For the compound `NCc1cn(-c2ccccc2)nc1C12CC3CC(CC(C3)C1)C2`, the cytotoxicity call was “active”.

`C[C@H]1CN([C@@H](C)CO)C(=O)c2c(c3ccccc3n2C)-c2ccccc2CO[C@H]1CN(C)Cc1ccc(C(F)(F)F)cc1`: the cytotoxicity call was “inactive”.

With `C[C@@H]1CCCCO[C@@H](CN(C)Cc2ccc(Cl)c(Cl)c2)[C@H](C)CN([C@H](C)CO)C(=O)c2cc(NC(=O)CCC(F)(F)F)ccc2O1`, the cytotoxicity call was “inactive”.

Take `C[C@H]1CN([C@@H](C)CO)C(=O)c2cc(NS(C)(=O)=O)ccc2O[C@@H]1CN(C)S(=O)(=O)c1ccc(Cl)cc1`: the cytotoxicity call was “inactive”.

With `Cc1noc(C)c1NC(=O)N(C)C[C@H]1Oc2ccc(NS(=O)(=O)c3cccs3)cc2CC(=O)N([C@@H](C)CO)C[C@H]1C`, the cytotoxicity call is “inactive”.

For the compound `CC12CCC3c4ccc(O)cc4CCC3C1CCC2OC(=O)CCC1CCCC1` (stereo not given), the cytotoxicity call is “active”.

`COc1ccccc1CNC(=O)C[C@@H]1C[C@H]2c3cc(NC(=O)c4ccc5c(c4)OCO5)ccc3O[C@H]2[C@@H](CO)O1`: the cytotoxicity call is “inactive”.

Consider `COC(=O)C1=C(C)NC(C)=C(C(=O)OCCCN2CCC(c3ccccc3)(c3ccccc3)CC2)[C@@H]1c1cccc([N+](=O)[O-])c1`, for which the cytotoxicity call is “active”.

Consider `C[C@@H]1CCCCO[C@H](CN(C)Cc2ccc(C(F)(F)F)cc2)[C@H](C)CN([C@@H](C)CO)C(=O)c2cc(NC(=O)Nc3ccc4c(c3)OCO4)ccc2O1`, for which the cytotoxicity call was “inactive”.

Consider `CO[C@H]1/C=C/C[C@H](C)[C@@H](C)S(=O)(=O)NC(=O)c2ccc3c(c2)N(C[C@@H]2CC[C@H]21)C[C@@]1(CCCc2cc(Cl)ccc21)CO3`, for which the cytotoxicity call is “active”.

As for `Cc1noc(C)c1S(=O)(=O)Nc1ccc2c(c1)CC(=O)N([C@H](C)CO)C[C@@H](C)[C@H](CN(C)Cc1ccc(-c3ccccc3)cc1)O2`, the cytotoxicity call is “inactive”.

`C[C@H]1CN([C@@H](C)CO)C(=O)c2cccc(NC(=O)c3nc4ccccc4s3)c2O[C@@H]1CN(C)C(=O)Nc1cccc2ccccc12`: the cytotoxicity call is “inactive”.

On to `CCN(CC)c1ccnc([C@H]2COCCN2)n1`, for which the cytotoxicity call was “inactive”.

Turning to `C[C@H](CO)N1C[C@H](C)[C@@H](CN(C)C(=O)Nc2cccc3ccccc23)OCCCC[C@H](C)Oc2ccc(NS(=O)(=O)c3cn(C)cn3)cc2C1=O`, the cytotoxicity call was “inactive”.
